Measured values reported in PubChem BioAssay (NCI).
Compounds without any hit were thinned out: in the full panel of roughly 79,000, 15% have a hit. Cut-off read from the data, not from the text of the source: active = growth inhibition above about 70%; inactive = the rest.

Experiments:
[1] = NCI Yeast Anticancer Drug Screen. Data for the rad50 strain (AID 155);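 note: 0% = growth of vehicle-only cultures of the same strain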; conditions: S. cerevisiae rad50 strain growth inhibition; at 50.0 µM; active compounds read high
Summary of the method: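 A DNA repair-deficient yeast mutant serves as the test organism; compound-induced growth inhibition is calculated against vehicle-treated cells.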

[2] = NCI Yeast Anticancer Drug Screen. Data for the mec2-1 strain (AID 157); conditions: S. cerevisiae mec2-1 strain, at 50.0 µM, active compounds read high
Summary of the method: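 Yeast mec2-1 mutant treated with compound. Readout: growth inhibition vs vehicle controls.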

[3] = NCI Yeast Anticancer Drug Screen. Data for the sgs1 mgt1 strain (AID 161);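 note: 0% = growth of cultures given vehicle only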; conditions: S. cerevisiae sgs1 mgt1 strain, at 50.0 µM, active compounds read high
Summary of the method: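 Read-out: growth inhibition vs vehicle controls. Cells: mutant yeast strain deficient in DNA damage repair.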

[4] = NCI Yeast Anticancer Drug Screen. Data for the cln2 rad14 strain (AID 165);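 note: 0% = growth equal to vehicle treated cultures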; conditions: S. cerevisiae cln2 rad14 strain, at 50.0 µM, active compounds read high
Summary of the method: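 cln2 rad14 yeast strain; compound exposure; growth inhibition read vs vehicle controls.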

[5] = NCI Yeast Anticancer Drug Screen. Data for the bub3 strain (AID 167); conditions: S. cerevisiae bub3 mutant strain, at 50.0 µM, active compounds read high
Summary of the method: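 Inhibition values come from growth of compound-treated mutant yeast normalised to vehicle-treated controls.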

[6] = NCI Yeast Anticancer Drug Screen. Data for the mlh1 rad18 strain (AID 175); conditions: S. cerevisiae mlh1 rad18 strain growth inhibition; at 50.0 µM; active compounds read high
Summary of the method: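 Yeast w/ defined DNA-repair lesions; compound exposure; growth vs vehicle controls → % inhibition.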

Measured: growth inhibition

Cc1cc2ccccc2c(Br)c1C
inactive: [1] 5% | [2] 4.95% | [3] 26% | [4] -36.8% | [5] -4.35% | [6] 4.7%

COc1cc2c(c(Cl)c1O)C(=O)OC2
inactive: [1] -4.25% | [2] -7.8% | [3] 12.8% | [4] 3.55% | [5] -6.8% | [6] 17.4%

Cc1ccccc1N1CC2CC3C=CC2(C1)O3 (stereo unspecified)
inactive: [1] 8.5% | [2] 15.9% | [3] 16.8% | [4] -10.1% | [5] 1.35% | [6] 1.7%

C=CCN=C1NC(=O)C(CC(=O)Nc2ccc(C)cc2)S1 (stereo unspecified)
inactive: [1] -22.6% | [2] -0.25% | [3] 0.25% | [4] 17.4% | [5] 7.05% | [6] 7.65%

CC(C)(C)CNCCCBr
inactive: [1] -19.9% | [2] -4.8% | [3] -9.05% | [4] -13.3% | [5] 30.8% | [6] 8.15%

COc1c(OC2OC(CO)C(O)C(O)C2O)cc2occ(-c3ccc4c(c3)OCO4)c(=O)c2c1O (stereo unspecified)
inactive: [1] 23.6% | [2] -9.7% | [3] -10% | [4] 4.6% | [5] 12.1% | [6] 18.6%

COc1cc(NCCCCCNC(C)C)c2ncccc2c1OC
inactive: [1] -15.1% | [2] -9.9% | [3] -1.95% | [4] -11.3% | [5] 9.05% | [6] -3.1%

O=C1CCCCCCN1
inactive: [1] 8.9% | [2] -33.4% | [3] 1.5% | [4] 16.6% | [5] -17.2% | [6] 12.6%

CN(C)c1ccc(/C=C2\N=C(c3ccc([N+](=O)[O-])cc3)OC2=O)cc1
inactive: [1] 1.35% | [2] -6.75% | [3] 17.1% | [4] 6.95% | [5] 14.9% | [6] 7.55%

O=C1OCc2c1cc1cc3c(cc1c2-c1ccc2c(c1)OCO2)OCO3
inactive: [1] 2.1% | [2] -36.1% | [3] 3.4% | [4] 4.8% | [5] -19.2% | [6] 3.85%

Cc1ncc([N+](=O)[O-])n1CCNC(=O)CCCn1cnc([N+](=O)[O-])n1
inactive: [1] -17.8% | [2] -34% | [3] -15.8% | [4] -17.4% | [5] -27.9% | [6] -38.9%

COc1ccc(Br)c(CN2CCc3ccccc32)c1OS(=O)(=O)c1ccc(C)cc1
inactive: [1] 13.8% | [2] -0.3% | [3] 18.7% | [4] 4.1% | [5] 5.45% | [6] 12.4%

CCCCCN(CCCCC)c1ccc(/C=C/c2ccnc3ccccc23)cc1
inactive: [1] 1.6% | [2] 7.05% | [3] 22.9% | [4] -15.7% | [5] -10.2% | [6] 14.6%

Oc1cc(CN2CCOCC2)c(O)c(CN2CCOCC2)c1CN1CCOCC1
inactive: [1] 5.25% | [2] 7.45% | [3] 10.3% | [4] 27.4% | [5] -1.05% | [6] -3.3%

C[C@@H]1CCC[C@H]1C(N)C(=O)O (stereo partly specified)
inactive: [1] -18% | [2] 2% | [3] -3.85% | [4] -25.1% | [5] -18.1% | [6] -12.9%

COc1ccc(Nc2nc3c(N)cc(C(F)(F)F)cc3nc2-c2ccccc2)cc1OC
inactive: [1] 0.5% | [2] 0.95% | [3] -22.6% | [4] -6.8% | [5] -18.6% | [6] -7.1%

COc1cc(C(C)O)c[n+](Cc2ccccc2)c1 (stereo unspecified)
inactive: [1] -31.6% | [2] -7.3% | [3] -16.1% | [4] 3.6% | [5] -18.9% | [6] -18.9%

Cc1cc(S(=O)(=O)Cl)ccc1Cl
inactive: [1] 14.6% | [2] 1.3% | [3] -0.6% | [4] -29.2% | [5] 9.05% | [6] 7.6%

NC1C2C=CC(C2)C1C(=O)O (stereo unspecified)
inactive: [1] -0.65% | [2] -0.25% | [3] -50.4% | [4] 4% | [5] -26.6% | [6] -17.3%

Cc1ccc(S(=O)(=O)O/C=C2/CCOC2=O)cc1
inactive: [1] 29.6% | [2] 43.2% | [3] 29.9% | [4] 28.8% | [5] 38.2% | [6] 60.9%

CCn1ncc2ccc(N(CO)CO)cc21
inactive: [1] -2.4% | [2] 22.1% | [3] -13.6% | [4] -20.2% | [5] -22.6% | [6] 4.1%

Nc1nc2nc3c(nc2c(=O)[nH]1)CN(c1ccc(C(=O)O)cc1)C3=O
inactive: [1] 19.4% | [2] 5.6% | [3] -5.05% | [4] -7.45% | [5] 14.7% | [6] 11.4%

O=C(Nc1nc2ncn(CCNCc3ccccc3)c2c(=O)[nH]1)c1ccccc1
inactive: [1] -7.75% | [2] -22.8% | [3] 6.25% | [4] 10.6% | [5] 15.4% | [6] 24.6%

Clc1ccccc1OCCNC1CC1
inactive: [1] 20.7% | [2] -0.1% | [3] -10.8% | [4] -45% | [5] 4.95% | [6] 1.7%

CCCCCCCCCC(=O)N/N=C/c1cccs1
inactive: [1] 0.95% | [2] 24.2% | [3] 3.9% | [4] -12.7% | [5] 35.8% | [6] 15.3%

COc1cc2c(oc(=O)c3c4occc4cc(OC)c23)c2cccc(O)c12
inactive: [1] -31.6% | [2] -47% | [3] -37.2% | [4] -13.6% | [5] -24.8% | [6] -56.2%

O=[N+]([O-])C1(CO)COC2(OC1)c1ccccc1-c1ccccc12
inactive: [1] 0.5% | [2] -7.2% | [3] -21.6% | [4] 11.8% | [5] -26.8% | [6] -0.25%

O=C(O)c1cc(C(=O)O)cc(S(=O)(=O)N2CCOCC2)c1
inactive: [1] -2.1% | [2] 3.25% | [3] -3.8% | [4] -37.8% | [5] 6.05% | [6] -16.2%

CN1CNc2nc(N)n(C)c(=O)c2C1
inactive: [1] 11.2% | [2] -4.7% | [3] 11.4% | [4] 11.8% | [5] -6.5% | [6] 8.2%

NC(c1ccccc1)(c1ccccc1)c1ccccc1
inactive: [1] 20.1% | [2] 2.9% | [3] 43.9% | [4] -9.8% | [5] 19.4% | [6] 11%

O=[N+]([O-])c1ccc(N/N=C(/c2ccc(Cl)cc2)c2ccccc2Cl)c([N+](=O)[O-])c1
inactive: [1] -15.8% | [2] 1.2% | [3] -6.25% | [4] -16.8% | [5] 3.35% | [6] 21.4%

C/C=C1\CN2CCc3c([nH]c4ccccc34)C2CC1CC(=O)N(C)C (stereo unspecified)
inactive: [1] 0.9% | [2] -7.75% | [3] -20.6% | [4] -1% | [5] 1.6% | [6] -5.95%

CCN(CC)CCOc1ccc2ccccc2c1C(Cc1ccccc1)NCCO (stereo unspecified)
inactive: [1] -13.2% | [2] 1.95% | [3] -20.2% | [4] -19.6% | [5] 3% | [6] 3.05%

COc1ccc(C2=C/C(=C/c3cccs3)C(=O)O2)cc1
inactive: [1] -14.2% | [2] 1.45% | [3] -0.15% | [4] -36.9% | [5] 3.75% | [6] 0.15%

COc1cc(/C=C/C(=N\NC(N)=S)c2sc(NNC(C)=O)nc2C)ccc1O
inactive: [1] 22.9% | [2] 6.8% | [3] 16.3% | [4] 21.2% | [5] 24.6% | [6] 14.8%

c1ccc(COc2ccc(CC3SCCCS3)cc2)cc1
inactive: [1] -30.5% | [2] -35.8% | [3] -10.4% | [4] 24.9% | [5] 16.6% | [6] -7.5%

Cc1c(Br)[n+](=O)c2ccccc2n1[O-]
inactive: [1] 1.6% | [2] 6.45% | [3] 17.4% | [4] 14.2% | [5] 11.9% | [6] 21.9%

CN(NC(=O)c1cccs1)C1=NCCN1
inactive: [1] -25.9% | [2] -23.2% | [3] -24.9% | [4] 7.25% | [5] 18.4% | [6] -7.7%

COc1cc(Cc2c(OC)c(OC)cc(C)c2C(=O)O)cc(OC)c1
inactive: [1] 18.6% | [2] -12.8% | [3] -1.75% | [4] 6.95% | [5] -13.9% | [6] -14.4%

CC(=O)NCCC1CN(C(=O)/C=C/I)c2ccccc21 (stereo unspecified)
inactive: [1] -8.4% | [2] 30.4% | [3] 4.55% | [4] 37.7% | [5] 24.6% | [6] -17.4%

Cc1ccc(S(=O)(=O)c2ccccn2)cc1
inactive: [1] -37.2% | [2] -11.2% | [3] -9.35% | [4] -1.7% | [5] -13% | [6] -24.1%
